High-throughput results: PubChem, National Center for Advancing Translational Sciences (NCATS)
Shown are actives, neighbours in structure and some others; about 4.6% of the full set was active somewhere.
Lassa entry inh = blocks Lassa virus binding to or entry into cells; AID 540256; Potency, µM (highest dose often 37.9 µM), actives largely listed as inhibitors; Lassa virus pseudotype entry inhibition, cell reporter; hit rate 1.2% among 300,000; calls by dose curve; tested in HEK293 cells; note: nearly all actives have a fitted effect of over 50% in size
Vaccinia mCherry = vaccinia inhibition (mCherry reporter) | Potency, µM (titrated, usually from 36.5 µM), hits mostly inhibitors | AID 720579 | Vaccinia virus mCherry reporter infection, fluorescence | hit rate 0.63% among 310,000; calls by dose curve; tested in A549 cells; note: nearly all actives have a fitted effect of over 35% in size
Marburg entry inh = inhibitors of Marburg virus binding or cell entry | Marburg virus pseudotyped entry inhibition, cell reporter | hit rate 1.8% among 300,000 | Potency, µM (titrated, usually from 37.8 µM), hits mostly inhibitors | AID 540276; calls by dose curve; tested in HEK293 cells
Vaccinia Venus = vaccinia inhibition (Venus reporter); Vaccinia virus Venus reporter expression, fluorescence; hit rate 0.46% among 330,000; Potency, µM (highest dose often 36.5 µM), hits mostly inhibitors; AID 720580; calls by dose curve; tested in A549 cells; note: nearly all actives have a fitted effect of over 30% in size
HCV inh = HCV inhibition | Potency, µM (titrated, usually from 41.8 µM), usual class: inhibitors | AID 651820 | Huh7.5.1 HCVcc-Cre infection, luciferase reporter, 44 h | hit rate 3.4% among 340,000; active = well fitted inhibition curve with a large enough effect; inconclusive = small, poorly fitted or top-dose-only effect, or another doubt; inactive = no such curve, though single readings can be large or run the other way
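Infectious HCV cell culture screen: compound-treated cells (1,000/well, pre-plated 4 h) are infected with HCVcc-Cre at roughly 0.5 moi and grown 44 h. Infection is quantified by luciferase signal after 15 min substrate incubation at room temperature.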
Hits are given with their value; i = inactive; ? = inconclusive; nt = no result shown; ! = not confirmed by another sample; [ ] = dose if it differs, or a comment.

SMILES	Lassa entry inh	Vaccinia mCherry	Marburg entry inh	Vaccinia Venus	HCV inh
O=C(Nc1nccs1)c1ccc(S(=O)(=O)NCC2CCCCC2)cc1	i	?	?	?	nt
CC(C)(C)c1cc(CCC(=O)NN)cc(C(C)(C)C)c1O	?	i	i	i	i
Cc1ccc(-n2nc(C)cc2NC(=O)COc2cc(C)cc3oc(=O)c4c(c23)CCC4)cc1	i	nt	?	nt	7.1µM
O=C(CCCn1c(=O)c2ccccc2n(CC(=O)Nc2cccc(Cl)c2)c1=O)NCc1ccc2c(c1)OCO2	i	i	i	i	nt
CC(C)CO/N=C1\C[C@@H](O)[C@@H](O)[C@@H]2[C@@H]3C(=O)N(c4ccc(F)cc4F)C(=O)[C@@H]3CC[C@@H]12	nt	nt	i	nt	nt
O=C(NCc1cccs1)c1ccc2ccccc2n1	6.5µM	i	i	i	i
O=C(NC1CCCc2c1cnn2-c1ccccc1F)c1ccncc1 (stereo unspecified)	nt	?	nt	i	nt
CC1CCN(CC(=O)Nc2cccc(C(=O)Nc3cccc(C(F)(F)F)c3)c2)CC1	?	i	8.91µM	?	22.4µM
COC(=O)c1[nH]c2cc(C)ccc2c1NC(=O)CN1CCOCC1	i	i	?	i	i
CC(NC(=O)c1ccc2ccccc2n1)c1ccc(S(N)(=O)=O)cc1 (stereo unspecified)	nt	i	i	i	i
Cc1ccc2c(COC(=O)C3=COCCO3)cc(=O)oc2c1	?	i	?	i	i
N#Cc1c(N)nc(Sc2ccc(Cl)cc2)c(C#N)c1-c1ccccc1Cl	?	?	?	i	11µM
O=C(C#Cc1ccccc1)Nc1cccc(F)c1	11µM	3.5µM	?	?	?
CCCCN(CC)CCCNC(=O)c1cc2c(=O)[nH]c3ccccc3c2s1	i	i	7.1µM	i	?
COc1cccc(C(=O)Nc2ccc(-n3nncc3-c3ccccc3)cc2)c1OC	i	i	nt	i	nt
COC(=O)c1[nH]c2cc(OC)ccc2c1NC(=O)CN1CCN(c2cccc(C)c2)C(C)C1 (stereo unspecified)	?	?	16µM	?	10µM
CCCCC1(Cc2cccc([N+](=O)[O-])c2)C(=O)N(c2ccccc2)N(c2ccccc2)C1=O	?	i	15.8µM	i	6.31µM
O=C(CCl)Nc1cn(-c2ccccc2)nc1-c1ccc(F)cc1	11µM	?	?	i	?
Cc1ccc(C(=O)c2coc3ccc(O)c(CN4CCN(C)CC4)c23)cc1	i	nt	23µM	nt	?
CC1(C)O[C@@H](C(O)(c2cc(C(F)(F)F)cc(C(F)(F)F)c2)c2cc(C(F)(F)F)cc(C(F)(F)F)c2)[C@H](C(O)(c2cc(C(F)(F)F)cc(C(F)(F)F)c2)c2cc(C(F)(F)F)cc(C(F)(F)F)c2)O1	nt	nt	i	nt	nt
Cc1ccccc1NS(=O)(=O)c1cc(C(=O)NCCSC2CCCCC2)ccc1C	8.2µM	i	?	i	?
C=CCn1c(Sc2ncc([N+](=O)[O-])s2)n[nH]c1=O	?	i	?	i	6.3µM
CCCCN(CC)CCNC(=O)c1cc2c(=O)[nH]c3ccc(C)cc3c2s1	?	i	5µM	?	?
COC1=C(C)C(O)=C(C(=O)/C=C/c2ccccc2)C(=O)C1(C)C	nt	11µM	nt	?	i
Cc1ccc(C2(C)NC(=O)N(CC(=O)Nc3ccc(Cl)c(S(=O)(=O)N4CCCCC4)c3)C2=O)cc1 (stereo unspecified)	i	i	11µM	?	?
SMILES	Lassa entry inh	Vaccinia mCherry	Marburg entry inh	Vaccinia Venus	HCV inh
COc1ccc(OC)c(S(=O)(=O)Nc2cccc(-c3ccc(N4CCCCC4)nn3)c2)c1	i	i	nt	i	nt
Cc1ccc(C2c3[nH]c4ccccc4c3CCN2C(=O)CCc2ccccc2)cc1 (stereo unspecified)	3.2µM	i	nt	i	nt
O=C1NC(Cc2ccccc2)c2nc3cc(Cl)ccc3c(=O)n2-c2ccccc21 (stereo unspecified)	nt	nt	nt	nt	3.5µM
Nc1ncnc2c1nc(Cl)n2C1OC(CO)C(O)C1O (stereo unspecified)	nt	?	nt	i	nt
CC1CCCCN1C(=O)Cc1ccc(Cl)cc1 (stereo unspecified)	i	i	i	i	i
CCOc1ccccc1-c1nc(C(N)=O)c2c(n1)n(-c1ccc3c(c1)OCO3)c(=O)n2C	i	i	nt	i	nt
O=C(CN1CCC(C(O)(c2ccccc2)c2ccccc2)CC1)Nc1cc(Cl)ccc1Cl	8.2µM	i	?	i	i
CC(C)[C@H](N)C(=O)OCCOCn1cnc2c(=O)[nH]c(N)nc21	nt	i	nt	i	0.501µM!
COc1ccc(C(=O)CSc2nnc(-c3cc4ccccc4cc3O)n2Cc2ccco2)cc1	?	i	i	i	11µM
C/C(=N\NC(=O)c1c(Cl)c(C)nn1C)c1ccc(NC(=O)c2ccncc2)cc1	i	i	i	i	?
CC1CCN(S(=O)(=O)c2ccc3c(c2)C(=NO)c2cc(S(=O)(=O)N4CCC(C)CC4)ccc2-3)CC1	2.5µM	2.8µM	?	?	2µM
COCCn1c(=NC(=O)c2ccc(S(=O)(=O)N3CCc4ccccc4C3)cc2)sc2cc(OC)ccc21	i	i	i	i	13µM
Cc1nn(-c2ccc(NC(=O)c3ccncc3)cc2)c(C)c1Cl	?	i	?	i	3.2µM
Cc1cccc(-n2ncc3c2CCCC3NC(=O)C2(C(N)=O)CC2)c1C (stereo unspecified)	?	?	?	i	1.6µM
Cc1ccc2nc(-c3ccncc3)cc(-c3ccccc3)c2c1	i	nt	13µM	nt	11µM
COc1ccc(C2CC(=O)c3cc(-c4nc(-c5ccc(Cl)cc5)cs4)c(=O)[nH]c3C2)cc1 (stereo unspecified)	i	i	?	i	nt
COc1cc(CNc2ncnc3c2ncn3[C@H]2CN(Cc3ccc(-c4ccccc4)cc3)C[C@@H](CO)O2)cc(OC)c1OC	nt	13µM	nt	?	nt
COCCNc1nc(CSc2ccccc2)nc2sc(C)c(C)c12	?	i	i	i	25µM
Cc1nnc(N2CCN(c3cccc(C(F)(F)F)c3)CC2)c2c1nnn2Cc1ccccc1	i	i	i	?	nt
CN(C)c1nc2c(N)ncnc2n1[C@H]1O[C@@H](CO)[C@H](O)[C@@H]1O	i	i	i	i	i
COc1ccc(C)cc1-n1c(C)cc(C=O)c1C	i	i	i	i	?
CC(C)c1ccc(NC(=O)COc2ccc(F)cc2C(=O)c2cnn(-c3ccccc3)c2)cc1	?	i	?	i	?
OC[C@@H]1CN(Cc2ccc(-c3ccccc3)cc2)C[C@H](n2cnc3c(NCc4ccncc4)ncnc32)O1	nt	10µM	nt	?	nt
Nc1c(Cl)ncnc1NCc1cccnc1	i	i	i	i	i
COc1ccc(C(=O)c2coc3ccc(O)c(CN4CCCC4)c23)cc1	nt	?	nt	i	i
SMILES	Lassa entry inh	Vaccinia mCherry	Marburg entry inh	Vaccinia Venus	HCV inh
Cc1ccc(NC(=O)ON=C2CCCC2)cc1	1.4µM	i	10µM	i	i
COc1ccc(C[C@H]2CN3C(=NC[C@@H]3C(C)C)N2C[C@H](C)NC(=O)c2ccc(C)c(Br)c2)cc1	nt	?	nt	?	i
O=C(CN1CCN(c2ccccn2)CC1)Nc1ccc([N+](=O)[O-])cc1C(=O)Nc1ccccc1F	?	i	?	i	11µM
Cc1ccc(S(=O)(=O)/C(=C/Cl)NC(=O)c2ccccc2)cc1	7.31µM	?	7.08µM	?	?
CCOc1ccccc1CNC(=O)Cn1c(-c2ccccc2)cc(C(C)=O)c1C	nt	i	i	i	nt
O=c1[nH]c(CN2CCN(c3ccccc3O)CC2)nc2scc(-c3ccccc3Cl)c12	nt	?	nt	i[7.34 µM]	13µM
Cc1ccc(C2C3=C(CC(C)(C)CC3=O)NC3=C2C(=O)c2ccccc23)cc1 (stereo unspecified)	?	i	?	?	?
C[C@H](CCC(=O)OCc1cn(CC(=O)c2ccc(O)cc2)nn1)[C@H]1CC[C@H]2[C@@H]3CC[C@@H]4C[C@H](O)CC[C@]4(C)[C@@H]3C[C@H](O)[C@]12C	i	nt	nt	nt	nt
C=Nc1ccc(/C=C/c2ccnc3ccccc23)cc1	nt	i	nt	i	nt
O=C(Nc1cccc(S(=O)(=O)N2CCCC2)c1)c1ccc2c(=O)n3c(nc2c1)CCCCC3	21µM	?	?	?	2.8µM
